The list is not random: actives were taken first. Their share in the collection is about 31%.
CYP2C9 inhib: blockers of cytochrome P450 2C9 activity – biochemical, luminescence, ADME assay, primary screen. P11712. CYP2C9 Supersomes, luciferin-H conversion. inhibition, % at 5 µM. hit rate 20% among 96,000. AID 777, 2007;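 active means blocking of liver enzyme CYP2C9 beyond about 50% at 5 µM, limit read from the data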
CYP2C19 inh: blockers of cytochrome P450 2C19 activity – biochemical, luminescence, ADME assay, primary screen; P33261; CYP2C19 Supersomes, luciferin-H EGE luminescence, 30 min; inhibition, % at 5 µM; hit rate 21% among 96,000;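 active means CYP2C19 inhibition above a set limit at 5 µM in the primary screen, cut at about 50% in these data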
Target sequence (P33261 whole entry, looked up): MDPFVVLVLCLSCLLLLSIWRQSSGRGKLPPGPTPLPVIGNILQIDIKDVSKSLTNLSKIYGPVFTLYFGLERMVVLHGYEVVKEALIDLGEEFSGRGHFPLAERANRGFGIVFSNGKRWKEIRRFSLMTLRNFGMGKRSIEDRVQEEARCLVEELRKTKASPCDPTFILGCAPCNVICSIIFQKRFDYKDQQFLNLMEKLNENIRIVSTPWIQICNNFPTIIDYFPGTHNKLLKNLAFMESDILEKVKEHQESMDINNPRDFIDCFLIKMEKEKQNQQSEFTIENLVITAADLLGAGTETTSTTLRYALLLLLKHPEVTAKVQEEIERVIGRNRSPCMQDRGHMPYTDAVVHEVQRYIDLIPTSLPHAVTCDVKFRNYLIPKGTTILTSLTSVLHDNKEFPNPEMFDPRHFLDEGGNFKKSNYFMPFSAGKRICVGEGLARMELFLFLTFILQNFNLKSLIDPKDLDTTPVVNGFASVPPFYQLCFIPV
CYP2C19 act: human CYP2C19 activators, primary screen, biochemical, luminescence; Cytochrome P450 2C19 (Homo sapiens), P33261; recombinant CYP2C19, luciferin-H EGE luminescence; stronger effect = higher value; 0 = fully inhibited enzyme, 1 = untreated enzyme; activation factor at 5 µM; 96,000 tested, under 10 active;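 active means activation factor of at least 2 at 5 µM in the primary screen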
CYP2C9 activ: human CYP2C9 activators, primary screen, biochemical, luminescence; Cytochrome P450 2C9 (Homo sapiens), P11712; recombinant CYP2C9, luciferin-H conversion; stronger effect = higher value; factor 1 = untreated enzyme, 0 = blocked; activation factor at 5 µM; hit rate 1.4% among 96,000; AID 1024, 2008;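 active means activation factor of 2 or more for CYP2C9 at a 5 µM dose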
Numbers stand for hits; – = inactive.

SMILES | CYP2C9 inhib | CYP2C19 inh | CYP2C19 act | CYP2C9 activ
COc1cccc(NC(=O)CNS(=O)(=O)c2ccc3nc(C)sc3c2)c1 | – | – | – | –
Cc1sc(NC(=O)C(C)C)c(C(=O)Nc2ccccc2)c1C | – | – | – | –
O=C(N/C(=C/c1cccs1)c1nc2ccccc2[nH]1)c1ccccc1 | – | – | – | –
COc1ccccc1OCc1ccc(C(=O)n2nc(C)c(Cl)c2C)o1 | – | – | – | –
Brc1ccc(-c2nc3ncccn3c2Nc2ccc3c(c2)OCCO3)o1 | 57.5 | – | – | –
Cc1cc(C(=O)CSc2nnc(-c3ccc(Cl)cc3)n2CC2CCCO2)c(C)n1C (stereo not drawn) | – | – | – | –
Cc1cc(C)c2c(N=NN(C)C)[nH]nc2n1 | – | – | – | –
CCOC(=O)CN(C(=O)CSc1nnc(CNc2ccc(F)cc2)n1CC)c1ccc(F)cc1 | – | – | – | –
COc1ccc(S(=O)(=O)N2CCCC(C(=O)NCCC3=CCCCC3)C2)cc1 (stereo not drawn) | – | – | – | –
CCCC(=O)NC(C)c1nc2ccccc2n1C(C)C (stereo not drawn) | – | – | – | –
CCN(CC)S(=O)(=O)c1ccc(C(=O)NCCc2cc3c(OC)ccc(OC)c3[nH]c2=O)cc1 | 85 | – | – | –
COc1ccc(CNC(=S)Nc2cc(C)ccc2C)cc1 | – | 98 | – | –
Cc1c(CCO)c(=O)n(-c2ccccc2)n1S(=O)(=O)c1ccc(Cl)cc1 | – | 70 | – | –
COc1ccc(NC(=O)C2CC(=O)OC23CCOC(C)(C)C3)cc1 (stereo not drawn) | – | 57.4 | – | –
CCn1c(C)cc2c(c1=O)C(c1ccncc1)C(C#N)=C(N)O2 (stereo not drawn) | – | – | – | –
CCN(CC)S(=O)(=O)c1ccc(Cc2ncc(C(F)(F)F)cc2Cl)s1 | 59 | 83 | – | –
Cc1cccc(NC(=O)CSc2nnc(-c3cnccn3)n2Cc2ccco2)c1 | – | – | – | –
CCN(CC)S(=O)(=O)c1ccc(C(=O)OCn2nnc3ccccc3c2=O)cc1 | 77.5 | – | – | –
COc1ccccc1C(OC(=O)c1cccs1)C(=O)NCC1CCCO1 (stereo not drawn) | – | – | – | –
Cc1ccc2c(c1)[nH]c1c(=O)n(CCC3=CCCCC3)cnc12 | – | 55 | – | –
COC1CCCCC1NS(=O)(=O)c1ccccc1 (stereo not drawn) | – | 56.5 | – | –
N#Cc1cnn2c1nc(N1CCOCC1)c1ccccc12 | – | – | – | –
CN(C)/C=C/C(=O)c1ccc(Cl)cc1 | – | – | – | –
COc1ccc(-c2nc(C#N)c(NCc3cccnc3)o2)cc1OC | 50.9 | – | – | –
Cc1nn(-c2ccccc2)c2c1C1(C(=O)N(C)c3ccccc31)C(C#N)=C(N)O2 (stereo not drawn) | 55.6 | – | – | –
SMILES | CYP2C9 inhib | CYP2C19 inh | CYP2C19 act | CYP2C9 activ
CCOC(=O)c1[nH]c(C)c(C(=O)OCC)c1C | 75 | 84 | – | –
Cc1ccc(-c2csc3nc(C)n(-n4c(C)ccc4C)c(=O)c23)o1 | – | 79 | – | –
O=C(CC1CCCC1)Nc1ccc2c(c1)CCC2 | – | 66 | – | –
Cn1c(=O)c2c(nc(NCc3ccccc3)n2CCCc2ccccc2)n(C)c1=O | – | – | – | –
Cc1cc(NC(=O)CCC(=O)N(CC(=O)NC2CCCC2)Cc2ccco2)no1 | – | – | – | –
Cc1cc(NCCO)c2cc(O)ccc2n1 | – | – | – | –
O=C(Nc1cccc(-c2cnc3ccccc3n2)c1)c1ccccc1 | – | – | – | –
CC(=O)c1cccc(NC(=O)c2ccc(N(Cc3ccccc3)S(C)(=O)=O)cc2)c1 | – | – | – | –
O=C(O)c1ccc2c(c1)C(=O)N(c1ccc(Cl)cn1)C2=O | – | – | – | –
Cc1ccccc1-n1c(=O)cc(N2CCN(Cc3ccccc3)CC2)[nH]c1=O | – | – | – | –
Cc1cccc(CSCc2nnc(N)s2)c1 | – | – | – | –
NNS(=O)(=O)c1ccc(Cc2ncc(C(F)(F)F)cc2Cl)s1 | – | 70 | – | –
COc1ccc(CNC(=O)c2ccc(-c3ccccc3)cc2)cc1 | – | – | – | –
N#CC(C(=O)NCCc1ccccc1)c1nc2ccccc2nc1N1CCCCC1 (stereo not drawn) | – | – | – | –
Cc1cc(C)nc(N(C#N)CC(=O)c2ccccc2)n1 | – | – | – | 2.2
CCCCC(=O)Nc1nc(C)c(-c2csc(Nc3cc(OC)ccc3OC)n2)s1 | 79 | – | – | –
N#CC1=C(N)N=C(SCc2ccccc2)C(C(N)=O)C12CCCCC2 (stereo not drawn) | – | – | – | –
COc1ccccc1N/C(=N/c1nc(C)cc(C)n1)NC(C)=O | – | – | – | –
N#CC1=C(N)C(C#N)(C#N)C2(C(=O)Nc3ccccc32)C2CCCC=C12 (stereo not drawn) | 55 | – | – | –
COc1ccccc1N1CCN(c2ccc(-c3ccccc3)nn2)CC1 | – | – | – | –
CCC(=O)n1nc(-c2ccccc2)nc1SCC(=O)Nc1ccc(C)cc1 | – | – | – | –
Cn1c(CN2CCOCC2)c(C#N)c2ccccc21 | – | 88 | – | –
O=C(O)c1ccccc1C1=Nc2ccc(O)cc2Oc2cc(O)ccc21 | – | – | – | –
O=C(NCC1COc2ccccc2O1)C1CCN(S(=O)(=O)c2cccc3nsnc23)CC1 (stereo not drawn) | – | 59 | – | –
N#Cc1c(Nc2ccccc2)c(C=NCCN2CCOCC2)c[nH]c1=O | – | 73 | – | –
SMILES | CYP2C9 inhib | CYP2C19 inh | CYP2C19 act | CYP2C9 activ
CCCc1ccc(Oc2c(-c3ccc(O)c(C)c3O)n[nH]c2C)cc1 | 98.0 | 100.4 | – | –
COc1cc(O)oc1C=Nc1ccc(Cl)cc1Cl | – | 69.4 | – | –
C=CCN(C(=O)Cn1c(C(=O)OC)cc2oc(C)cc21)c1ccccc1 | – | 92 | – | –
COCc1cc(C)nc(SCC(=O)Nc2ccccc2C)c1C#N | – | 94 | – | –
Cc1ccc(OC(=O)c2ccc(N3CCOCC3)c([N+](=O)[O-])c2)cc1 | – | – | – | –
Cc1cc(C)n(-c2ccc(C(=O)OCC(=O)Nc3ccc(S(=O)(=O)N4CCOCC4)cc3)cc2)n1 | 71 | 88 | – | –
Cn1ccnc1SCc1ccc([N+](=O)[O-])cc1 | – | 55.4 | – | –
N#CC1=C(O)C(c2ccccc2)n2c1nc(=O)c1ccccc12 (stereo not drawn) | – | – | – | –
COc1ccc(C(c2nnnn2Cc2ccc(F)cc2)N2CCN(c3ccc(OC)cc3)CC2)cc1 (stereo not drawn) | – | – | – | –
O=c1c2cc(N3CCOCC3)ccc2[nH]c(=S)n1CC1CCCO1 (stereo not drawn) | 62.4 | – | – | –
CC(=O)NS(=O)(=O)c1cccnc1Nc1cccc(Cl)c1 | 50.5 | – | – | –
CC1=CC(C)(C)N(C(=O)CSc2nnc(N)s2)c2cc(C)c(C)cc21 | 70 | 77 | – | –
